Experimental data as given in paper PMC7862700, “An all-to-all approach to the identification of sequence-specific readers for epigenetic DNA modifications on cytosine”.

Columns and labels:
Assay in all cases: DAPPL (digital affinity profiling via proximity ligation, sequencing); 10 mM Tris-HCl pH 7.5, 50 mM NaCl, 1 mM DTT, 4% glycerol, room temperature, 30 min; GST-TFs on glutathione beads, 16-mer random dsDNA library, 0.1% formaldehyde crosslink after washing; high values mean tight binding
FLI1 = molecular target: T1, FLI1 (Homo sapiens, UniProt Q01543 1-452); details: protein: recombinant; tags: N-terminal GST; dsDNA, one strand shown
T1 sequence: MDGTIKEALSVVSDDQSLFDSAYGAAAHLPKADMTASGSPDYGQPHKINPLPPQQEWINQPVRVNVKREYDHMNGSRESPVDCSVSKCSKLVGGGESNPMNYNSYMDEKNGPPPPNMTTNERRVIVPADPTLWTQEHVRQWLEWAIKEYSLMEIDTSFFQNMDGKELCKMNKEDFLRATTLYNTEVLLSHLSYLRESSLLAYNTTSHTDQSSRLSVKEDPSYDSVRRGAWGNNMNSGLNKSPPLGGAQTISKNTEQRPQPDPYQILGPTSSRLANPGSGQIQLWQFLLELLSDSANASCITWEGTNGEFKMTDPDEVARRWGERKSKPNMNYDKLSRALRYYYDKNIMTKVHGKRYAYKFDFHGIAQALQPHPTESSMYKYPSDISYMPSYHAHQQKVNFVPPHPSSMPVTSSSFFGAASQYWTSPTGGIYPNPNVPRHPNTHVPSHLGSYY
In short: (§1)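 GST fusions of human transcription factors were expressed in yeast and captured with glutathione beads. Once given DNA barcodes and pooled alongside a tag-only sample, they were incubated for 30 min at room temperature with 200 nmole of a random double-stranded 16-mer DNA library in Tris/NaCl/DTT/glycerol buffer, then washed, crosslinked (0.1% formaldehyde), proximity-ligated, PCR-amplified and sequenced on an Illumina NextSeq500. The binding signal of each hexamer is its read frequency for a factor divided by its frequency for the tag-only sample.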

ELK1 = molecular target: T2, ELK1 (Homo sapiens, UniProt P19419 1-428); details: protein: recombinant; tags: N-terminal GST; dsDNA, one strand shown
T2 sequence: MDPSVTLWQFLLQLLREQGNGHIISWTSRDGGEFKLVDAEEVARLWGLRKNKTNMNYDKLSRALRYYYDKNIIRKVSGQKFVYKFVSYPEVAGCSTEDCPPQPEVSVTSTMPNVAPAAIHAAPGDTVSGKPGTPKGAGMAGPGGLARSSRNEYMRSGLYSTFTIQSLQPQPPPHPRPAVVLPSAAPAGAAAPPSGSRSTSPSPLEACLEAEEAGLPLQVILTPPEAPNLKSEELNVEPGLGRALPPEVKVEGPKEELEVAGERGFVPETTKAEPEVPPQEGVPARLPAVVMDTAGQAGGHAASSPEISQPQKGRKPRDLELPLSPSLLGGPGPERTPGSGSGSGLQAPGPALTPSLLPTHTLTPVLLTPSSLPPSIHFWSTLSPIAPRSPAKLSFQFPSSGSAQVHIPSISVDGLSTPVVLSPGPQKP
In short: as §1

GABPA = molecular target: T3, GABPA (Homo sapiens, UniProt Q06546 1-454); details: protein: recombinant; tags: N-terminal GST; dsDNA, one strand shown
T3 sequence: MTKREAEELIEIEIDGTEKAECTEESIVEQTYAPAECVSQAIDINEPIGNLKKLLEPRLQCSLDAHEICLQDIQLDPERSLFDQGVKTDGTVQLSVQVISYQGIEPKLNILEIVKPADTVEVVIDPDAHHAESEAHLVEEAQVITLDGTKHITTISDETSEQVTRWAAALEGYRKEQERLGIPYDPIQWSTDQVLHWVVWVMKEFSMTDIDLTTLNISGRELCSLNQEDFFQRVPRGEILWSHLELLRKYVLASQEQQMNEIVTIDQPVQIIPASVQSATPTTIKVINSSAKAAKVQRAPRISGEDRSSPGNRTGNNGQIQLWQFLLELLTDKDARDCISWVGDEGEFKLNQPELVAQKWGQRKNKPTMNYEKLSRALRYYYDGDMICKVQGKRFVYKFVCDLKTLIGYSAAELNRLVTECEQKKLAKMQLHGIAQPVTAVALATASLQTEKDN
In short: as §1

ERG = molecular target: T4, ERG (Homo sapiens, UniProt P11308 1-479); details: protein: recombinant; tags: N-terminal GST; dsDNA, one strand shown
T4 sequence: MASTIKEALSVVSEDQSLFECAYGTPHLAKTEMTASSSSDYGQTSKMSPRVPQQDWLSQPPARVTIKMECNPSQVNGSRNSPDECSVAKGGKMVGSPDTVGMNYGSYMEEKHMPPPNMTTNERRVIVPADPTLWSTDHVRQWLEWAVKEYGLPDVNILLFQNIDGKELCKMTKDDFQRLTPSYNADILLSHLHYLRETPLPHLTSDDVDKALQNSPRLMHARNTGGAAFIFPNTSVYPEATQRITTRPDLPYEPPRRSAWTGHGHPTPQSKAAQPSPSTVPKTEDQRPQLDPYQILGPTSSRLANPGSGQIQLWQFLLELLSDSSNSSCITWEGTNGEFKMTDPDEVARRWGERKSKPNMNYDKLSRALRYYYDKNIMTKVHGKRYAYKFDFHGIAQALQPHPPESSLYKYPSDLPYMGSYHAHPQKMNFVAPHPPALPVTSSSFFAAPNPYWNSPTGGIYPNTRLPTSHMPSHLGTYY
In short: as §1

ELF1 = ELF1 (Homo sapiens, UniProt P32519 1-619); details: protein: recombinant; tags: N-terminal GST; dsDNA, one strand shown
Chain of ELF1 (P32519 whole entry): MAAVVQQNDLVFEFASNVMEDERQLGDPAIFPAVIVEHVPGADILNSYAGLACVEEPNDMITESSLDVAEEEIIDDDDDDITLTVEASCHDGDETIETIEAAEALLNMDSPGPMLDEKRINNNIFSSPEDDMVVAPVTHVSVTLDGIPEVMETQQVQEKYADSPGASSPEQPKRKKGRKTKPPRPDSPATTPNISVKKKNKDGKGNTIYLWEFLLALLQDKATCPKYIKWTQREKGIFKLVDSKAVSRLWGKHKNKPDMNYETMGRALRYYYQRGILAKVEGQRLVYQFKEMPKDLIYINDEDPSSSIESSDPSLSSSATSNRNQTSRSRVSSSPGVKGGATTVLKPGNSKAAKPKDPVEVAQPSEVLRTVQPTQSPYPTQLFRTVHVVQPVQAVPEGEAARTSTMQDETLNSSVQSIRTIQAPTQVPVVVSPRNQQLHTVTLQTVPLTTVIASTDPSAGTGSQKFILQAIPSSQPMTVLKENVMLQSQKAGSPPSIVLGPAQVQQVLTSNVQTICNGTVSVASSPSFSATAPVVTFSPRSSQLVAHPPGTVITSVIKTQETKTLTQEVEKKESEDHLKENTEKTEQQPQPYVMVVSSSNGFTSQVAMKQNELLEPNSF
In short: as §1

EHF = molecular target: T5, EHF (Homo sapiens, UniProt Q9NZC4 1-300); details: protein: recombinant; tags: N-terminal GST; dsDNA, one strand shown
T5 sequence: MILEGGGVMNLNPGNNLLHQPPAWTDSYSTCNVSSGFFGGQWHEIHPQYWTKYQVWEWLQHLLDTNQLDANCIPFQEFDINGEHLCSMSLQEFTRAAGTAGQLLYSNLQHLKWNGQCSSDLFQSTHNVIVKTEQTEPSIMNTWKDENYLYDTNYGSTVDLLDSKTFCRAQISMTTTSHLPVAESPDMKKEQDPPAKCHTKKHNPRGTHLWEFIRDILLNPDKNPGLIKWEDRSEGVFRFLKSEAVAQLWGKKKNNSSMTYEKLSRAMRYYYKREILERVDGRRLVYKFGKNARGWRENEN
In short: as §1

SPI1 = SPI1 (Homo sapiens, UniProt P17947 1-270); details: protein: recombinant; tags: N-terminal GST; dsDNA, one strand shown
In short: as §1

SPIB = SPIB (Homo sapiens, UniProt Q01892 1-262); details: protein: recombinant; tags: N-terminal GST; dsDNA, one strand shown
Chain of SPIB (Q01892 whole entry): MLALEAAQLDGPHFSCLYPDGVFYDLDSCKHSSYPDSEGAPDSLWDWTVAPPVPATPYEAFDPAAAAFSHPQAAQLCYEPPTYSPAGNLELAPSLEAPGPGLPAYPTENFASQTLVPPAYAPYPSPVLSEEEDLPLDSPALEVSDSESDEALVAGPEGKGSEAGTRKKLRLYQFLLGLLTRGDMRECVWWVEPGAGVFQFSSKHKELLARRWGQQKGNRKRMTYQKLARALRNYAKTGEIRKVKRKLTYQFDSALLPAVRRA
In short: as §1

ELK3 = molecular target: T6, ELK3 (Homo sapiens, UniProt P41970 1-407); details: protein: recombinant; tags: N-terminal GST; dsDNA, one strand shown
T6 sequence: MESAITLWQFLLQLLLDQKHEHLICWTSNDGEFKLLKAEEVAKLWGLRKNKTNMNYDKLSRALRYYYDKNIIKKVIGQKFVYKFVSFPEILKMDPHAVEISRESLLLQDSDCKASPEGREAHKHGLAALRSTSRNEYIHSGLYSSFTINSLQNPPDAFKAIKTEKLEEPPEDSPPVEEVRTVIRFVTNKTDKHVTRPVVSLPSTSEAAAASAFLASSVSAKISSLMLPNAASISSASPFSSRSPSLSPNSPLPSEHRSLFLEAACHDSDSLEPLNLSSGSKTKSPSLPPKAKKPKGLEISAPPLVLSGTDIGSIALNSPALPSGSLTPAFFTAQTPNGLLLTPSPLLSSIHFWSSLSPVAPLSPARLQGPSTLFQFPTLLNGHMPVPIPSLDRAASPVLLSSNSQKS
In short: as §1

ETV5 = ETV5 (Homo sapiens, UniProt P41161 1-510); details: protein: recombinant; tags: N-terminal GST; dsDNA, one strand shown
Chain of ETV5 (P41161 whole entry): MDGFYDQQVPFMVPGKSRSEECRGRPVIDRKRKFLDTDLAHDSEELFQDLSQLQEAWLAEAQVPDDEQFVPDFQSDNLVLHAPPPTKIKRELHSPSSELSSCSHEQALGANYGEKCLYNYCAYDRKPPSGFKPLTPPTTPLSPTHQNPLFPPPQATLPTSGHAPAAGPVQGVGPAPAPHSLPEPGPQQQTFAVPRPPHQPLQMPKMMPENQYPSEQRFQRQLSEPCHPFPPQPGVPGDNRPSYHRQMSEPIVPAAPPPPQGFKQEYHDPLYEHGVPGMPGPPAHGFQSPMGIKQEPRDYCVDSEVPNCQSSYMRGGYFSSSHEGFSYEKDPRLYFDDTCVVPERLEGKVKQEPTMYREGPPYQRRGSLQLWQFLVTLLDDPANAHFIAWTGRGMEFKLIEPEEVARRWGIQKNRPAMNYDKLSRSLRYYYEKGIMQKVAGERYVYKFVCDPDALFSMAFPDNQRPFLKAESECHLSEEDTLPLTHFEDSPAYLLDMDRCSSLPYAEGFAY
In short: as §1

HSF1 = HSF1 (Homo sapiens, UniProt Q00613 1-529); details: protein: recombinant; tags: N-terminal GST; chain copies: 3; dsDNA, one strand shown
Chain of HSF1 (Q00613 whole entry): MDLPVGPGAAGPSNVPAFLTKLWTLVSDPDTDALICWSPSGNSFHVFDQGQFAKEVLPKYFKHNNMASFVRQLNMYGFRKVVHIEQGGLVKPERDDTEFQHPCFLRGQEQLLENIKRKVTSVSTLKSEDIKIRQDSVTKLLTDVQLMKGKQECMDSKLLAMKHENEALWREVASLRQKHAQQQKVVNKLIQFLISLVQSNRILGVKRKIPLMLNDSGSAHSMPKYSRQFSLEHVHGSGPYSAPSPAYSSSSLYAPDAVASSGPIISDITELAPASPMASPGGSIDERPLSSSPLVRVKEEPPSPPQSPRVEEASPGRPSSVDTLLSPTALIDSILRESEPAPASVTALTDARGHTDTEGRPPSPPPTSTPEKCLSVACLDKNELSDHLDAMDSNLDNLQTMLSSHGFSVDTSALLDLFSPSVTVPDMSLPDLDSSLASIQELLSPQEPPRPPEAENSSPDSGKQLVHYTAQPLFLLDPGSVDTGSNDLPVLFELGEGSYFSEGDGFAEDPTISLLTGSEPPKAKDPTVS
In short: as §1

SPIC = molecular target: T7, SPIC (Homo sapiens, UniProt Q8N5J4 1-248); details: protein: recombinant; tags: N-terminal GST; dsDNA, one strand shown
T7 sequence: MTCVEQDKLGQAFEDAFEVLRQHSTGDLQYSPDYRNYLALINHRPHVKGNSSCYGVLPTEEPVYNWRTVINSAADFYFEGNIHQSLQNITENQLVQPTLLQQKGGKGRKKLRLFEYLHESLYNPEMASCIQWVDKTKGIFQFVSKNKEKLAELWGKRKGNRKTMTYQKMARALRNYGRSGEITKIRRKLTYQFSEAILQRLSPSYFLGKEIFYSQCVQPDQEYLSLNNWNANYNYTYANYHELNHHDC
In short: as §1

ELF4 = ELF4 (Homo sapiens, UniProt Q99607 1-663); details: protein: recombinant; tags: N-terminal GST; dsDNA, one strand shown
Chain of ELF4 (Q99607 whole entry): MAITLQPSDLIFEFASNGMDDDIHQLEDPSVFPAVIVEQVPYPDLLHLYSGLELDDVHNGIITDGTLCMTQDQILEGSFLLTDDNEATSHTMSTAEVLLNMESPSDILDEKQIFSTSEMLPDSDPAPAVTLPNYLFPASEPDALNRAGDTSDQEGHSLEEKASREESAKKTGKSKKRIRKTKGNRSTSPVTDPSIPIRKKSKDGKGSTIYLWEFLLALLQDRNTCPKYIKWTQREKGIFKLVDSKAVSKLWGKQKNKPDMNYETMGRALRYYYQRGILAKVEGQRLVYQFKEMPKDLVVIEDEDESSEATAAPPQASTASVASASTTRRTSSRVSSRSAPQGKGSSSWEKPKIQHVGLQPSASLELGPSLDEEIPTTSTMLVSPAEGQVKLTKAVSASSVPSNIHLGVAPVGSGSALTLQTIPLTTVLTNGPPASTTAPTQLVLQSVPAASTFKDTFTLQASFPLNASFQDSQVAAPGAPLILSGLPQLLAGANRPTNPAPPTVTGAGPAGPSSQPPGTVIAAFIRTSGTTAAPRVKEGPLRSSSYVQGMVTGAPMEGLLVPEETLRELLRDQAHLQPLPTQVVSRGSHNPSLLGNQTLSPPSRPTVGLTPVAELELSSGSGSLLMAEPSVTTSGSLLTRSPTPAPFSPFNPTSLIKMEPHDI
In short: as §1

ELK4 = molecular target: T8, ELK4 (Homo sapiens, UniProt P28324-2 1-405); details: protein: recombinant; tags: N-terminal GST; dsDNA, one strand shown
T8 sequence: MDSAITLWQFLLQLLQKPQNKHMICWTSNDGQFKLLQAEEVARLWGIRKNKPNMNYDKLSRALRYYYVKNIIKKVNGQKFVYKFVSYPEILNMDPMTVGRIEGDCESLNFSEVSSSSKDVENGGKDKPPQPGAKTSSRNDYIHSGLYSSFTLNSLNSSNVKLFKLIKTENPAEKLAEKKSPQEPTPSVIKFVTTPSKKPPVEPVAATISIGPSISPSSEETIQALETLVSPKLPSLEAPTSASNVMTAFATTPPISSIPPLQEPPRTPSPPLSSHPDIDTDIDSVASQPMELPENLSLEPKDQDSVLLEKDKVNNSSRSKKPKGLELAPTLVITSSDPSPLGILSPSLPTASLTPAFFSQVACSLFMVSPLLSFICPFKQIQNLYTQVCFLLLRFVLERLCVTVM
In short: as §1

ETV2 = molecular target: T9, ETV2 (Homo sapiens, UniProt O00321 1-342); details: protein: recombinant; tags: N-terminal GST; dsDNA, one strand shown
T9 sequence: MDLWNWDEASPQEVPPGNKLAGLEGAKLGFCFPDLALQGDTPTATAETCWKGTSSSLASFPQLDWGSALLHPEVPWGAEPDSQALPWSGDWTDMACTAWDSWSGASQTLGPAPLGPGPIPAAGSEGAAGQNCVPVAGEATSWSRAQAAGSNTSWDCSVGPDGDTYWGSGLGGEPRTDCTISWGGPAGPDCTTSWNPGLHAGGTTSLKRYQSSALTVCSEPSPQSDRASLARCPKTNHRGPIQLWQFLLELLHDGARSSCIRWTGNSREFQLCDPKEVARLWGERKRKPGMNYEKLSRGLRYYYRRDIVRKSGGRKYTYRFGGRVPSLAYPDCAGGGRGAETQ
In short: as §1

ELF3 = molecular target: T10, ELF3 (Homo sapiens, UniProt P78545 1-371); details: protein: recombinant; tags: N-terminal GST; dsDNA, one strand shown
T10 sequence: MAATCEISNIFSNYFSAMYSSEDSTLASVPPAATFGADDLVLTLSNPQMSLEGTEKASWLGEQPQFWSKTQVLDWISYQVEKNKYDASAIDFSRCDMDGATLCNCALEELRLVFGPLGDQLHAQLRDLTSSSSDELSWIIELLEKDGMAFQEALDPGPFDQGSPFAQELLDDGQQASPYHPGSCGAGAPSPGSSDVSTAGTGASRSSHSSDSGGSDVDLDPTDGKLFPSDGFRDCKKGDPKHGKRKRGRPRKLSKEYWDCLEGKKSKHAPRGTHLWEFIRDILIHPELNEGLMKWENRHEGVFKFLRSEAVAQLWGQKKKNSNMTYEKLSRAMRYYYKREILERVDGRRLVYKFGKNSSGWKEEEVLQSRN
In short: as §1

CRX = CRX (Homo sapiens, UniProt O43186 1-299); details: protein: recombinant; tags: N-terminal GST; dsDNA, one strand shown
Chain of CRX (O43186 whole entry): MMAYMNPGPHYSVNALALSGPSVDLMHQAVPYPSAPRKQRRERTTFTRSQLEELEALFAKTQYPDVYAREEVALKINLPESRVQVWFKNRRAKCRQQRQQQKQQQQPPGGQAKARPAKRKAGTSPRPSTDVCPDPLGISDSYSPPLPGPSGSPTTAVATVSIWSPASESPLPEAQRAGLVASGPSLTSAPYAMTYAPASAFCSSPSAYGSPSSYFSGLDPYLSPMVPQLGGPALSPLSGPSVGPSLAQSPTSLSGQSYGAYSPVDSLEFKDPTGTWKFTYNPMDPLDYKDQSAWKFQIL
In short: as §1

ETV1 = ETV1 (Homo sapiens, UniProt P50549 1-477); details: protein: recombinant; tags: N-terminal GST; dsDNA, one strand shown
Chain of ETV1 (P50549 whole entry): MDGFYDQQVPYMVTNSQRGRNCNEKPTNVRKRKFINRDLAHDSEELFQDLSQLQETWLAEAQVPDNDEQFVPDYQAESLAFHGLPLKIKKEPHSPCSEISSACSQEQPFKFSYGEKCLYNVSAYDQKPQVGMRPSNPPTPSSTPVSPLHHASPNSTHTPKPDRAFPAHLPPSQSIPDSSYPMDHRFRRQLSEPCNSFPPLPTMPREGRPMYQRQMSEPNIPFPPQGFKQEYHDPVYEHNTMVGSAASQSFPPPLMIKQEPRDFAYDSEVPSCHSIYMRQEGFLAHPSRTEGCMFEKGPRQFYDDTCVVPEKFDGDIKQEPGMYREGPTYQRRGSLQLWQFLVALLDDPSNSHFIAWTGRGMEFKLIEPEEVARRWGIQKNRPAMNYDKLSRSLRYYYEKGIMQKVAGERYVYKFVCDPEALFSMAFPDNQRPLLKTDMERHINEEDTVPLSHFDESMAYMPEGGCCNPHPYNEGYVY
In short: as §1

TAAGGT
binding signal (FLI1): 1.12 fold enrichment (6-mer frequency, TF over GST control) | binding signal (ELK1): 1.08 fold enrichment (6-mer frequency, TF over GST control) | binding signal (GABPA): 1.14 fold enrichment (6-mer frequency, TF over GST control) | binding signal (ERG): 1.01 fold enrichment (6-mer frequency, TF over GST control) | binding signal (ELF1): 1.04 fold enrichment (6-mer frequency, TF over GST control) | binding signal (EHF): 1.17 fold enrichment (6-mer frequency, TF over GST control) | binding signal (SPI1): 1.02 fold enrichment (6-mer frequency, TF over GST control) | binding signal (SPIB): 1.07 fold enrichment (6-mer frequency, TF over GST control) | binding signal (ELK3): 1.13 fold enrichment (6-mer frequency, TF over GST control) | binding signal (ETV5): 1.12 fold enrichment (6-mer frequency, TF over GST control) | binding signal (HSF1): 1.1 fold enrichment (6-mer frequency, TF over GST control) | binding signal (SPIC): 1.11 fold enrichment (6-mer frequency, TF over GST control) | binding signal (ELF4): 1.19 fold enrichment (6-mer frequency, TF over GST control) | binding signal (ELK4): 1.06 fold enrichment (6-mer frequency, TF over GST control) | binding signal (ETV2): 1.08 fold enrichment (6-mer frequency, TF over GST control) | binding signal (ELF3): 1.08 fold enrichment (6-mer frequency, TF over GST control) | binding signal (CRX): 1.38 fold enrichment (6-mer frequency, TF over GST control) | binding signal (ETV1): 1.1 fold enrichment (6-mer frequency, TF over GST control)
